# Calb FLC: C. albicans growth inhibition with fluconazole, primary screen, CaCi-2 strain, Alamar Blue fluorescence. C. albicans CaCi-2 (fluconazole-resistant clinical isolate) + fluconazole, 48 h. growth inhibition, % (no concentration beside the values). 300,000 compounds, 0.57% hits. AID 1979, 2009;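 active means growth inhibition above about 58% in most replicates, limit read from the data, passing the limit was not always enough; inconclusive means exactly half the replicates above a set limit; inactive means most replicates below a set limit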;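 further: all wells also contain fluconazole at 8 µg/ml as a sub-toxic cotreatment; 0% = median of DMSO wells and 100% = median of geldanamycin control wells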
# Cl transport mod: KCC2 cotransporter modulators, thallium flux, primary screen, cell-based, HEK293 KCC2, FluoZin-2 fluorescence, MLSMR; 190,000 compounds, 2.2% hits; KCC2 cells, thallium flux FluoZin-2 fluorescence; Solute carrier family 12 member 5 (Homo sapiens), Q9H2X9; B-score of Tl+ flux slope (higher = more flux/activation; lower = inhibition) at 10 µM;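 active means thallium flux slope and its plate-corrected score both differing from the plate sample mean at a set confidence after two filtering rounds, in either direction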;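 further: slope of fluorescence scaled to starting intensity during 10 to 20 s after thallium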
# H9c2 protect: cardioprotection against H2O2-induced cell death, primary screen, uHTS, H9c2 cells, ATPLite luminescence | H9c2 cardiomyocytes, H2O2 injury protection, 2 h | 360,000 compounds, 0.63% hits | protection from H2O2 cell death, % at 20 µM;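 active means compounds giving at least 50% protection of heart cells from peroxide-induced death in the single-dose screen, raw or plate-pattern-corrected value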;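 further: 0% = DMSO wells with peroxide and 100% = DMSO wells without peroxide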
# PHOSPHO1 block: PubChem AID 1565 | recombinant PHOSPHO1, absorbance phosphatase assay | 290,000 compounds, 1.1% hits | inhibition, % at 13.3 µM; in the data active means inhibition above about 60%
# Target sequence (Q8TCT1 whole entry, looked up): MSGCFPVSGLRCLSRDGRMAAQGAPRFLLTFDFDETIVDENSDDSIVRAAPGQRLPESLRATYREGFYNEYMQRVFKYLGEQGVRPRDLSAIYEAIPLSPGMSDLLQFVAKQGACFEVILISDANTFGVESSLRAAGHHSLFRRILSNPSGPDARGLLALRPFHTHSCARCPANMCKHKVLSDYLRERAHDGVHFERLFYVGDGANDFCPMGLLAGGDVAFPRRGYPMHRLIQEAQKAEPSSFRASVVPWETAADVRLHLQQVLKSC
# Efflux pump inh: inhibitors of Candida efflux pumps in yeast, primary screen, S. cerevisiae, Nile Red, multiplex | S. cerevisiae Candida pump triplex | inhibition, % at 10 µM | 330,000 compounds, 0.44% hits;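 active means plate passing quality check with inhibition over a set limit, or well fluorescence over plate mean plus 4 SD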;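 further: Nile Red retained in pooled yeast measured as flow cytometry median fluorescence; 0% = buffer negative control and 100% = Enniatin B positive control; higher means more Nile Red kept so more efflux inhibition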
# * = called active by the depositor; ? = inconclusive; / = not tested or not shown. Sampled rows, rich in hits. Any-hit rate of the full collection: about 3.3%.
SMILES,Calb FLC,Cl transport mod,H9c2 protect,PHOSPHO1 block,Efflux pump inh
CN(C)S(=O)(=O)c1ccc(N2CCCC2)c(C(=O)NCC2CCCO2)c1 (configuration not stated),-1,/,-2,/,0
O=C(NNc1cc(Cl)cc(Cl)c1)c1cccs1,-33,-0.43,-1,1,0
Cc1ccccc1N1C(=O)C(Cc2ccc(F)cc2)S/C1=C(\C#N)C(N)=O (configuration not stated),2,0.12,7,-1,0
Cc1ccc(NC(=S)C2=C(O)c3sccc3N(C)S2(=O)=O)cc1,8,1.3,-10,76*,0
CCOC(=O)N1CCN(C(=O)C2CCC(=O)N(CCCc3ccccc3)C2)CC1 (configuration not stated),-3,/,2,61*,0
C=CCOC(=O)C1=C[C@H](c2cn(C(C)=O)c3ccccc23)C[C@H](OCc2ccc(CO)cc2)O1,-3,0.77,51*,5,0
NC(=O)C1CCCN(C(=O)CCC(=O)c2cccs2)C1 (configuration not stated),/,/,-2,/,0
S=c1[nH]ncn1/N=C/c1ccc(N2CCOCC2)cc1,-15,0.65,-8,88*,0
O=C(Nc1ccncc1)c1ccc(Cl)c(S(=O)(=O)N2CCCC2)c1,-3,/,-15,/,0
COc1ccc(CCCc2nnc(SCC(=O)Nc3ccc(C)c(C)c3)o2)cc1,-3,-1.1,0,85*,0
CCN(CC(=O)NCc1ccc(Cl)cc1)C(=O)c1sccc1C,/,/,-4,/,0
COc1cc2c(C#CCCCO)c(-c3ccsc3)oc(=O)c2cc1OC,/,/,68*,/,0
Cc1onc(-c2ccccc2Cl)c1C(=O)N1CCCCC1C (configuration not stated),-8,/,-2,36,0
O=C(Nc1nc(-c2cc(F)ccc2F)cs1)c1ccccn1,-1,7.4*,13,32,0
NC(=S)Nc1cccc2cc3ccccc3cc12,-22,/,-5,97*,0
CC/C(=N\NC(=O)Cc1ccc(Br)cc1)c1cccs1,17,/,-2,2,0
O=C(Cn1cnc2c(nnn2Cc2ccc(Cl)cc2)c1=O)N1CCN(c2ccccc2)CC1,/,-3.9*,-15,12,0
COc1ccc(-c2ccc3c(c2)C2CC3CCN2Cc2ccc(OC(F)(F)F)cc2)cc1 (configuration not stated),/,/,-15,/,/
COc1ccc(Cc2nc3ccccc3n2CC(=O)N/N=C/c2ccc(C)cc2O)cc1OC,0,-0.099,52*,-7,0
NC(=O)c1sc(=S)n2c1[nH]c(=O)c1sccc12,14,0.14,10,17,0
COc1cc(/C=C(\C#N)C(=O)N2CCc3ccccc32)ccc1O,4,-2.7,4,-5,0
COc1ccccc1OCc1nc(C#N)c(NCc2ccco2)o1,1,-1,-8,11,0
Cc1cccc(C)c1NC(=O)CN1CCc2ccccc2C1,-2,/,-7,/,0
CC(C)Cn1c(=O)c2ccccc2n2c(CCC(=O)O)nnc12,-3,/,-2,38,4
N#Cc1c(NC(=O)c2nc3ncccn3n2)sc2c1CCCCC2,95*,0.16,-18,17,0
SMILES,Calb FLC,Cl transport mod,H9c2 protect,PHOSPHO1 block,Efflux pump inh
O=C(CCc1nc2ccccc2c(=O)[nH]1)OCc1nnc(-c2ccccc2)o1,-6,0.62,75*,25,0
Cc1cc([N+](=O)[O-])ccc1-c1ccc(C2Nc3ccccc3C(=O)N2O)o1 (configuration not stated),101*,8.4*,63*,-9,0
Cc1nc2c(=O)oc3ccccc3c2n1-c1ccccc1,92*,-0.53,-2,3,0
Cc1ccc(-c2csc3n[nH]c(=S)n23)cc1,12,1.1,-7,95*,0
CC(C)(C)OC(=O)NNC(=O)c1ccc(Cl)cc1,-5,/,9,19,0
COc1ccccc1C(=O)NC(=O)COC(=O)Cc1n[nH]c(=O)c2ccccc12,12,/,32,/,0
S=c1[nH]nc(Cc2cccc3ccccc23)n1-c1ccccc1,2,/,-9,94*,0
CN1CCN(C(=S)c2ccc(Br)cc2)CC1,-1,0.47,-3,61*,0
CCCC(C)(C)C(=O)N1CCC1(C)C(=O)NS(=O)(=O)c1ccc(Cl)cc1 (configuration not stated),/,/,1,/,/
CCc1cc(C(=O)NNC(=S)NCc2ccccc2)cs1,-14,-0.94,0,91*,0
COC(=O)Nc1sc2c(c1C(N)=O)CCCCCC2,-1,-0.00097,10,69*,0
CCN(CC(=O)Nc1c(F)cccc1F)C(=O)c1cc(S(=O)(=O)N2CCOCC2)ccc1N1CCCC1,-4,/,3,/,0
CCOc1ccc(C2/C(=C(\O)c3ccc4c(c3)OCCO4)C(=O)C(=O)N2Cc2cccnc2)cc1OCC (configuration not stated),4,/,0,45,0
CC[n+]1cc(-c2ccccc2)nc(N2CCOCC2)n1,-4,0.87,1,100*,0
O=C(Cn1nnc(-c2ccc(Cl)cc2)n1)NC(=O)NC1CCCC1,/,/,0,/,/
COc1ccc(/C=C/c2ccc3c(Br)ccc(O)c3n2)cc1,0,/,62*,28,0
Cc1cccc(NCc2n[nH]c(=S)n2-c2ccccc2)c1,3,-0.11,-4,94*,0
COc1ccc(CCC(=O)OCC(=O)NCc2ccc(OC)c(OC)c2)cc1OC,/,/,5,/,0
COC(=O)c1cc2c(C)cc3ccc(C)cn3c-2c1C(=O)OC,?,0.37,12,-6,0
Cc1ccc(OCC(=O)Nc2ccc(CN3CCOCC3)cc2)cc1,2,/,2,61*,0
O=C(Nc1cc(S(=O)(=O)N2CCCCCC2)ccc1OCC(F)(F)F)c1cnccn1,/,/,-14,/,0
COc1ccc(S(=O)(=O)CCc2nnc(NC(=O)c3ccc(F)cc3)s2)cc1,-2,/,4,31,0
COc1ccc(-c2cc(C(=O)NNC(=O)c3csc(N4CCOCC4)n3)c3ccccc3n2)cc1,/,/,52*,/,0
O=C(CC1C(=O)NCCN1Cc1cccc(F)c1)NCCCOc1cccnc1 (configuration not stated),5,/,1,12,0
CCN(CC)c1ccc(NC(=O)c2cc(Cl)ccc2OC)cc1,-5,/,-24,76*,0
Cc1ccc(NC(=O)NNC(=O)c2cc3ccccc3cc2O)c(C)c1,82*,/,5,34,0
CCCC1(c2ccccc2)NC(=O)N(CC(=O)N(C)Cc2c(F)cccc2Cl)C1=O (configuration not stated),1,/,-1,37,0
CCCN=C1N(CC)C[C@@H]2[C@@H]3C(=O)N(C)C(=O)[C@@H]3[C@](CC)(C(=O)OC)N12,/,/,14,/,0

# Compound activity from PubChem.
